# Test results published in PubChem BioAssay AID743279 (National Center for Advancing Translational Sciences (NCATS), 2014).
# About 17,000 (4.7%) of roughly 360,000 compounds were called active. Not shown: some 5% with an inconclusive outcome. What follows is part of a selection rich in actives, with near analogues and random picks from the rest. Unmarked numbers belong to inactive results. No stated cut-off is given here; in the data, active means activity change below about -50%; inconclusive means mostly about -30% to -49%; inactive means weaker than that.
# Experiment: qHTS for Inhibitors of Inflammasome Signaling: IL-1-beta AlphaLISA Primary Screen
# Settings: THP-1 LPS/ATP IL-1B secretion, 16 h; at 57.5 µM, stronger effect = lower value
# In short: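 Secreted IL-1B measured by AlphaLISA bead assay after 16 h compound exposure of THP-1 cells; compounds (final up to 57.5 uM) added 1 h before LPS (250 ng/mL) and ATP (1.25 mM) stimulation; lower signal means less secretion.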
# On the % scale 0 is the no-effect control and ±100 the full control effect.
row,Structure (SMILES),activity change
1,Cc1cc(C)c2nc(-c3cccnc3)cc(C(=O)Nc3ccc(S(=O)(=O)Nc4onc(C)c4C)cc3)c2c1,16.5%
2,Cc1cccc(C)c1NC(=O)C(c1ccccc1)N1CC(=O)Nc2ccccc21 (stereo not drawn),-11%
3,CCOC(=O)c1cc2ccccc2n1CC(=O)c1ccccc1,28.5%
4,CCOC(=O)C1=C(c2ccccc2)NC(=O)NC1c1cc(OC)c(OC)cc1OC (stereo not drawn),-5.44%
5,O=C(CSc1ccc([N+](=O)[O-])cn1)Nc1ccc(N2CCOCC2)c(Cl)c1,-12.5%
6,Cc1cccc(C)c1NC(=O)CNC(=O)c1ccc(N2CCOCC2)c([N+](=O)[O-])c1,-0.22%
7,COc1ccc(-n2c(Cc3cccn3C)nnc2SCC(=O)Nc2cc(C)cc(C)c2)cc1,-24.7%
8,Cc1ccsc1C(=O)OCC(=O)c1cc(C)n(CC2CCCO2)c1C (stereo not drawn),33.5%
9,NC(=O)c1ccc(N2CCCC2)nc1,5.48%
10,COc1ccccc1C(=O)Nc1ccccc1C(=O)Nc1ccccc1,-4.71%
11,Cc1cc([N+](=O)[O-])c(=O)[nH]c1C,26.9%
12,Cc1cc2ccccn2c1C(=O)c1cccc(S(=O)(=O)N2CCOCC2)c1,-17.1%
13,COc1ccc(C(=O)NC(=S)N2CCCCC2c2cccnc2)cc1OC (stereo not drawn),-16.3%
14,COc1ccc(C(=O)NC2CCCc3c2cnn3-c2cccc(C)c2C)c(OC)n1 (stereo not drawn),-78.6% (active)
15,Cc1ccc(-c2cnc(C(O)c3cccc(C)c3C)[nH]2)cc1 (stereo not drawn),-19.2%
16,Fc1ccccc1COc1ccccc1CNCc1ccncc1,-61.1% (active)
17,CC1(C(=O)NS(=O)(=O)c2ccccc2)CCN1C(=O)c1ccccc1 (stereo not drawn),21%
18,O=C1OC[C@@H]2CCCN2C(=O)[C@H](CC(=O)N(CCO)Cc2ccccc2)C/C=C\CC[C@@H]1Cc1ccc(F)cc1,-27.7%
19,O=C(Nc1ccc(S(=O)(=O)Nc2ccccn2)cc1)c1ccccc1,inactive
20,CCN(CC(=O)Nc1c(F)cccc1F)C(=O)c1ccc(-c2ccc(C(C)=O)cc2)o1,-9.45%
21,Cc1nc(C(F)(F)F)ccc1C(=O)N1CCC1(C)C(=O)NS(=O)(=O)c1ccc(F)cc1F (stereo not drawn),20.5%
22,C=CCOc1ccc(/C=C/C(=O)OC(C)C(=O)Nc2ccc(NC(C)=O)cc2)cc1 (stereo not drawn),-0.196%

row,Structure (SMILES),activity change
1,NC(=O)c1ncn([C@@H]2O[C@H](CN=C3NS(=O)(=O)c4ccccc43)[C@@H](O)[C@H]2O)n1,21.3%
2,COc1ccc(CCC(=O)Nc2ccc(Cl)c(S(=O)(=O)N3CCOCC3)c2)cc1OC,-24.7%
3,COc1ccc(NS(=O)(=O)c2ccc(NC(=S)NC(=O)/C=C/c3ccc(C)cc3)cc2)nn1,-26.8%
4,CCN(/N=C/c1ccccc1)c1cc(=O)n(C)c(=O)[nH]1,0%
5,O=C(COC(=O)C1CCCO1)Nc1nc(-c2ccc(F)cc2)cs1 (stereo not drawn),-13.3%
6,Cc1ccc(Nc2cc(C)nc3c(C)ccc([N+](=O)[O-])c23)cc1,-61.1% (active)
7,O=S(=O)(c1ccc(F)cc1)N1CCN=C1SCc1cccc(F)c1,12.9%
8,COc1ccc(Cc2nnc(NC(=O)Cc3cccs3)s2)cc1,20.9%
9,Cc1c(NC(=O)COC(=O)/C=C/c2cccc(F)c2)c(=O)n(-c2ccccc2)n1C,-1.18%
10,C=CCOc1c(Br)cc(/C=N\n2nnnc2N)cc1OC,0%
11,Cc1cccc(C=CC(=O)c2ccc(Cl)cc2)c1,-29.5%
12,O=P(O)(CP(=O)(c1ccccc1)c1ccccc1)c1ccccc1O,-5.18%
13,CS(=O)(=O)Nc1cccc(-c2cn3ccccc3n2)c1,-14%
14,CN(Cc1ccccc1)CC(O)COc1ccc(CNCc2cc3ccccc3s2)cc1 (stereo not drawn),-52.3% (active)
15,COc1cc(OC)cc(C(=O)NNC(=O)Cc2cccs2)c1,-1.89%
16,CC1CCCN(CCOCCOc2ccccc2-c2ccccc2)C1 (stereo not drawn),-6.75%
17,CC(C)(C)Cc1c(C2CCCCC2)nc2ccc(Br)cn12,28.2%
18,CC(C)(C)NC(=O)C(CCc1ccccc1)n1c(=O)c(-c2ccccc2)nc2ccccc21 (stereo not drawn),0%
19,CN(Cc1ccccc1)C(=O)[C@@H]1CCCN1C(=O)[C@@H]1CCCN1C(=O)c1c(F)cccc1F,32.8%
20,COc1ccc(CCNC(=O)c2cnc(Cl)c(Cl)c2)cc1,-107% (active)
21,C[C@@H]1CN([C@@H](C)CO)C(=O)c2cc(NS(C)(=O)=O)ccc2O[C@@H](C)CCCCO[C@H]1CN(C)C(=O)Nc1ccc2c(c1)OCO2,-2.98%
22,CC(=O)c1c(N2CCOCC2)nc(=S)n(-c2cc(C)ccc2C)c1C,-14.3%

row,Structure (SMILES),activity change
1,Cc1ccc(CN2CC(N3CCC(Cc4ccccc4)CC3)CS2(=O)=O)cc1 (stereo not drawn),-19.7%
2,O=C(CCl)Nc1ccc(Sc2ccc(NC(=O)CCl)cc2)cc1,-101% (active)
3,CC(=O)NCc1ccc(-c2csc(NC(=O)CCCc3nc4ccccc4c(=O)[nH]3)n2)cc1,-3.36%
4,COc1ccc(CN2CCN(Cc3cn(C)nc3-c3ccccc3)CC2CCO)c(C)c1C (stereo not drawn),-57.9% (active)
5,O=C(Nc1ccc(Br)cn1)c1ccc([N+](=O)[O-])cc1Cl,-6.95%
6,S=C(Nc1ccc(Br)cc1Cl)NC1CCN(Cc2ccccc2)CC1,-75.9% (active)
7,Cc1cccc(N(C)C(=O)c2cc3c(=O)[nH]c4ccc(C)cc4c3s2)c1,3.44%
8,CCc1nc2c(OCCOc3ccccc3)cccn2c1N(C)C(=O)c1ccc(OC)cc1,-0.0267%
9,CCOC(=O)C1(Cc2ccccc2C(F)(F)F)CCN(C(=O)c2cc(C)n(C)n2)CC1,58%
10,CCOC(=O)C1=C(CSc2nccn2C)NC(=O)NC1c1ccc(OC)cc1 (stereo not drawn),-4.23%
11,COC(=O)c1ccc2c(=O)n(CCN3CCOCC3)c(SCC(=O)Nc3cccc(OC)c3)nc2c1,-19.5%
12,CCOC(=O)C(=Cc1ccccc1OC)C(=O)OCC,-99.3% (active)
13,CCC(C)C(=O)Nc1cc([N+](=O)[O-])ccc1Cl (stereo not drawn),4.95%
14,CCOc1ccccc1/C=N/Nc1nc2ccccc2o1,0%
15,COc1cccc2sc(N(CCCN(C)C)C(=O)C(c3ccccc3)c3ccccc3)nc12,-104% (active)
16,COc1cccc(NC(=O)CN(C)C(=O)CSCc2nc3scc(-c4cccs4)c3c(=O)[nH]2)c1,-57.4% (active)
17,O=C(/C=C(O)/C=C/c1ccc(O)cc1)/C=C/c1ccc(O)cc1,-22.4%
18,CSc1cccc(NC(=S)N(Cc2ccccc2)Cc2ccccn2)c1,-6.44%
19,COC1=CC(=O)OC(c2ccc(OC)cc2)C1 (stereo not drawn),-17.1%
20,COCCCNC(=O)CN1C(=O)CSc2ccc(S(=O)(=O)N3CCOCC3)cc21,-5.17%
21,COc1cc2c(=O)n(C)c3ccccc3c2cc1OC,-24.4%
22,O=C(NC1=CC(=O)c2ccccc2C1=O)c1ccccc1,-96.1% (active)

row,Structure (SMILES),activity change
1,CCO/N=C(/C)c1c(O)cc(-c2ccccc2)n(-c2ccccc2)c1=O,17.3%
2,CSc1ncnc2c1ncn2CCCNCc1ccco1,15.8%
3,CC(NC(=S)Nc1ccccc1)C1COc2ccccc2O1 (stereo not drawn),-4.51%
4,O=C(Nc1ccc2ccccc2c1)Nc1ccc2snnc2c1,-98.9% (active)
5,Cc1ccc2nc(N(CCN(C)C)C(=O)C3=COCCO3)sc2c1,-6.05%
6,O=C(Nc1cccc(-c2cscn2)c1)C1CCN(Cc2ccsc2)CC1,-28.7%
7,CCCCn1c(CN2CCN(CCO)CC2)nc2ccccc21,44.1%
8,COc1cc(/C=C2/C(=O)NN(c3cccc(Cl)c3)C2=O)cc(Br)c1O,-15.3%
9,Cc1nc(N)sc1N=Nc1c(C)n(C)n(-c2ccccc2)c1=O,15.5%
10,N#Cc1cccc(NC(=O)c2cc(C3CCCCN3C(=O)CCc3ccccc3)on2)c1 (stereo not drawn),-18%
11,O=C(CNC(=O)N1CC(=O)Nc2ccccc21)Nc1ccc(Br)cc1F,16.8%
12,COc1ccc(Cl)cc1-n1c(C)cc(C(=O)OCC(=O)N2CC(=O)Nc3ccccc32)c1C,-23.3%
13,CCn1cc(CN2CCC(C(=O)Nc3cccc(-c4cccc(Cl)c4)c3)CC2)c(C)n1,-53.4% (active)
14,CC(Nc1nc(N2CCCC2)nc2ccccc12)c1ccccc1 (stereo not drawn),-80.2% (active)
15,N#CCCN(C(=S)Nc1ccc(Cl)c(Cl)c1)C1CCCCC1,-17.1%
16,COc1cccc2cc(-c3cc(=O)oc4cc(C)c(O)cc34)oc12,0.212%
17,CCC(=O)N1CCc2cc(Br)c(S(=O)(=O)NCCN3CCCCC3CC)cc21 (stereo not drawn),-5.22%
18,O=C(NCCCn1ccnc1)c1ccccc1F,8.56%
19,C=C1C(=O)OC2C1CCC(C)=CCCC1(C)OC21 (stereo not drawn),-113% (active)
20,O=C(NCC(O)c1ccc([N+](=O)[O-])cc1)C1CCCCC1 (stereo not drawn),-13.9%
21,CCN(CC)c1ccc(NC(=O)CN2CCN(c3ccccn3)CC2)cc1,2.92%
22,COc1cc(OC)c(C(=O)NC2CCCCCC2)cc1OC,-59.1% (active)
